Only some compounds are listed: those with a hit (about 12% of all), similar ones and a draw of the others.
Sfp PPTase inh: qHTS Assay for Inhibitors of Bacillus subtilis Sfp phosphopantetheinyl transferase (PPTase); Biochemical Sfp PPTase activity, qHTS; hit rate 3.5% among 310,000; Potency, µM, for inactives: largest response in the series, negative = inhibition, usual class: inhibitors; 4'-phosphopantetheinyl transferase ffp (Bacillus subtilis), Q9F4F7;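 further: the enzyme is Sfp with the accession as filed and its product quenches rhodamine fluorescence; 0% = enzyme reaction without inhibitor and -100% = no enzyme wells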
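After 15 min at room temperature with compound, 15 nM Sfp received 5 uM rhodamine-CoA plus 12.5 uM BHQ-2-ybbR (50 mM Hepes pH 7.6, 10 mM MgCl2). Rate came from the fluorescence difference over 30 min, ex 525/em 598 nm.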
PLK1 PBD block: qHTS for Inhibitors of PLK1-PDB (polo-like kinase 1 - polo-box domain): Primary Screen. Serine/threonine-protein kinase PLK1 (Homo sapiens), P53350. Plk1 PBD binding of FITC phosphopeptide, fluorescence polarization. Potency, µM, for inactives: max response, negative = inhibition, actives largely listed as inhibitors. hit rate 2.8% among 360,000; further: series mostly up to about 57 µM; nearly all actives have a fitted effect of over 65% in size
RORgamma inh: qHTS for inhibitors of ROR gamma transcriptional activity; Drosophila S2 Gal4-RORgamma UAS-luciferase reporter, 20 h; Potency, µM (series often up to 53.6 µM), for inactives: at the highest dose activity change, negative = inhibition, most hits filed as inhibitors; hit rate 5.4% among 310,000; further: nearly all actives have a fitted effect of over 60% in size
Target sequence (P51450 whole entry, looked up, the tested form may be a part): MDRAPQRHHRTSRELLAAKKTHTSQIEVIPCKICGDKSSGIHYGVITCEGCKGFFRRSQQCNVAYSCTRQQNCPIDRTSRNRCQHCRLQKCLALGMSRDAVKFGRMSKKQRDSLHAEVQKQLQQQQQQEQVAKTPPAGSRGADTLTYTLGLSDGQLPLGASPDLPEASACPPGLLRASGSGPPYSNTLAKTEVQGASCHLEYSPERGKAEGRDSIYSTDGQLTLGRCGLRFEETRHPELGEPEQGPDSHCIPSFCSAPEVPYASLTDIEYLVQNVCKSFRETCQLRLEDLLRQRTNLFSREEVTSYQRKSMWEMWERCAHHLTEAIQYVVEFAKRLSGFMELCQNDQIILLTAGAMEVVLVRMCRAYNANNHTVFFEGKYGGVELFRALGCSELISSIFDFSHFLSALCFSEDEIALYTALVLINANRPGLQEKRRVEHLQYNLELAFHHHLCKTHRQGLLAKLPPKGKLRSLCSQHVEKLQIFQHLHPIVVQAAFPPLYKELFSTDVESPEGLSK
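Using a luciferase readout, inhibitors were identified by reduced reporter activity in Drosophila cells coexpressing a copper-inducible Gal4–ROR gamma fusion and UAS-driven Photinus luciferase, incubated 20 hr after 700 uM copper sulfate.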
ALDH1A1 inh: qHTS Assay for Inhibitors of Aldehyde Dehydrogenase 1 (ALDH1A1) | Potency, µM (top dose mostly 75.3 µM), for the others: top-dose activity, negative = inhibition, actives largely listed as inhibitors | Purified ALDH1A1, NADH fluorescence, propionaldehyde substrate | Aldehyde dehydrogenase 1A1 (Homo sapiens), P00352 | AID 1030, 2008 | hit rate 7.3% among 220,000; active means well fitted inhibition curve with a large enough effect, not every such curve was filed as active; inconclusive means small, poorly fitted or top-dose-only effect, or another doubt; inactive means no such curve, though single readings can be large or run the other way;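 further: plate controls were no enzyme wells and a reference inhibitor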
Gal4-VP16 FLuc: VP16 counterscreen qHTS for inhibitors of ROR gamma transcriptional activity | Drosophila S2 Gal4-VP16 UAS-luciferase, luminescence, 20 h | Potency, µM (doses to about 53.6 µM), without a hit: at the top dose activity, negative = inhibition, hits mostly inhibitors | hit rate 3.5% among 310,000;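 further: Gal4-VP16 expression switched on by copper sulfate through the metallothionein promoter; nearly all actives have a fitted effect of over 50% in size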
* hit, by the source's call; ? = inconclusive; / = no result given; [ ] = another dose, or the depositor's remark. Unless noted, the call rests on the fitted dose curve; in most records, active means well fitted curve in the direction sought with a large enough effect; inconclusive means small, poorly fitted or top-dose-only effect, or another doubt; inactive means no such curve, though single readings can be large; an effect the other way counts as inactive or inconclusive. Unless noted, on the % scale 0 is the no-effect control and ±100 the full control effect; potency means the concentration at half of the fitted maximal effect.

SMILES	Sfp PPTase inh	PLK1 PBD block	RORgamma inh	ALDH1A1 inh	Gal4-VP16 FLuc
C=C1C2=C(C(=O)N1OC)[C@@H](O)[C@@](C)(O)[C@@H](CCCCC)O2	/	-10.9%	/	/	/
O=C(NCCN1CCOCC1)c1ccc2c(c1)N(Cc1cccc(F)c1)C(=O)c1ccccc1S2	-13.1%	5.6%	33.2%	28.2µM*	0.1%
CCCCNC(=S)NNC(=O)c1cc(C2CC2)nc2ccccc12	18.0%	-3.0%	6.31µM*	/	?
O=C(N/N=C/c1ccoc1)c1cccc([N+](=O)[O-])c1	6.6%	-2.5%	11.2µM*	/	?
CCOC(=O)c1c(C)[nH]c(=S)c(C#N)c1-c1ccc(Cl)cc1	-7.2%	-18.2%	11.2µM*	?	?
Clc1ccccc1-c1nnn(Cc2ccc(-c3nn[nH]n3)cc2)n1	9.5%	26.7µM*	27.6%	15.8µM*	3.4%
CCCc1cc(=O)[nH]c(SCC(=O)N2CCN(c3ccccc3)CC2)n1	1.1%	0.1%	-1.3%	8.0%	24.7%
C=CCn1c(C)cc(C(=O)Cn2nc(C(=O)O)c3ccccc3c2=O)c1C	9.4%	-4.0%	15.8µM*	-8.1%	?
Cc1ccc(-c2cc(C(=O)NN3CCOCC3)c3cc(Br)ccc3n2)o1	25.1µM*	-10.3%	-41.8%	?	-15.6%
COc1ccc(C(=O)CSc2[nH]c(=O)cc(C(F)(F)F)c2C#N)cc1	-25.4%	-12.7%	?	17.8µM*	-11.3%
O=C(O)c1ccccc1-c1oc2cc(O)ccc2c(=O)c1Oc1ccccc1	-2.0%	/	11.4%	20µM*	-6.3%
O=C(N/N=C/c1cc2c(cc1[N+](=O)[O-])OCO2)c1ccc2c(c1)OCO2	-9.2%	-10.4%	17.5%	/	2.1%
CN(C)C(=S)NC(=O)c1cccc(Cl)c1	-12.9%	0.1%	0.562µM*	2.1%	2µM*
CCc1cc2c(SCC(=O)c3ccc(C)cc3)ncnc2s1	8.5%	29.9µM*	-11.8%	-1.1%	0.1%
Cc1cc(C)nc(NC(=O)CSc2ncccn2)n1	13.6%	/	-26.6%	12.8%	11.0%
CCCCC1=CC2=C(OC(C)=O)C(=O)C(C)(OC(=O)CCC(=O)OC)C(=O)C2=CO1 (centres undefined)	16.7%	/	-6.8%	0.1%	-3.3%
CC(C)(SC(=S)N1CCCCCC1)C(=O)O	79.4µM*	?	6.2%	?	5.3%
O=c1ccc2c([nH]1)CCCCCCCCCC2	-0.2%	-6.7%	-5.0%	/	4.6%
CC(C)c1ccc(C2NC(=S)NC3=C2C(=O)CC(C)(C)C3)cc1 (centres undefined)	-12.4%	-4.3%	?	2µM*	?
CCOC(=O)Cc1csc(NC(=O)/C=C/c2ccc(Cl)cc2)n1	11.4%	-5.4%	-13.3%	/	-22.9%
CC(C)(C)C(=O)CC1(O)C(=O)N(Cc2ccccc2)c2ccccc21 (centres undefined)	9.4%	-0.8%	-3.7%	7.08µM*	-4.0%
O=[N+]([O-])c1ccc(C(=S)N2CCCC2)cc1	50.1µM*	21.2µM*	7.3%	?	-1.3%
Cn1c(SCC(=O)NCC2CCCO2)nc2scc(-c3ccccc3)c2c1=O (centres undefined)	/	8.6%	/	/	/
Cc1ccc2c(NC(=S)NC(=O)c3ccccc3)cccc2n1	56.2µM*	?	15.8µM*	/	?
CCOC(=O)CSc1nsc(SCC(=O)OCC)c1C#N	7.2%	-14.2%	28.0%	6.7%	-0.3%
SMILES	Sfp PPTase inh	PLK1 PBD block	RORgamma inh	ALDH1A1 inh	Gal4-VP16 FLuc
COc1ccc(NC(=O)C2Cc3c(-c4ccccc4Oc4ccccc4)ccnc3O2)cc1OC (centres undefined)	/	3.1%	/	/	/
C#CCOCCOCCOCCNc1nc(N2CCN(C(=O)[C@H](CCC(=O)O)n3cc(C(N)CO)nn3)CC2)nc(N2CCN(C(=O)[C@H](CCC(=O)O)n3cc(C(N)CC(C)C)nn3)CC2)n1 (some centres undefined)	89.1µM*	/	27.5%	/	6.6%
C/C(=N\NC(=O)c1cccs1)C(C)(C)C	-3.5%	?	12.6µM*	?	?
NNC(=O)c1sccc1OCc1ccc(F)cc1	5.6%	-4.9%	13.4%	10µM*	-2.0%
CCOC(=O)C(=O)N=Nc1c(O)n(C)c2ccccc12	-5.6%	-9.4%	5.2%	14.1µM*	4.5%
COc1cccc(C(=O)Nc2cccc(C(C)=O)c2)c1	5.2%	-0.9%	1.0%	?	-1.6%
S=c1[nH]nc(-c2ccccn2)n1/N=C/c1ccc(-c2ccccc2Br)o1	-14.9%	-25.4%	10µM*	?	0.0%
O=C(N/N=C/c1ccc(Br)s1)c1cccc([N+](=O)[O-])c1	11.2%	-4.0%	0.447µM*	9.7%	1µM*
CC(C)CCNC(=O)C1(C)CCN1Cc1ccc2ccccc2c1 (centres undefined)	/	6.3%	/	/	/
O=C1CC[C@H](C(=O)N[C@@H]2C[C@H]2c2ccccc2)N1	6.0%	/	39.5%	/	8.0%
O=C(OCc1ccccc1)[C@@H]1COC(c2ccc(Br)cc2)=N1	1.3%	/	6.3%	2.0%	-18.8%
COc1ccc(C(=O)N/N=C(\C)c2ccccn2)cc1OC	7.5%	7.2%	0.355µM*	/	0.562µM*
O=C(CSc1nccc(=O)[nH]1)N1CCN(c2ccccc2)CC1	-16.1%	16.8µM*	-14.4%	-8.9%	-13.6%
N=c1c2ccccc2nc2n1CCCCC2	/	-7.7%	/	/	/
COc1ccc(NC(=O)CSc2sc3c(O)cc(=O)[nH]c3c2C#N)c(OC)c1	?	?	-20.4%	/	-0.7%
Cc1cc(O)c(C(C)C)cc1NC(=O)Nc1cc(Cl)ccc1Cl	/	5.0%	/	/	/
CNC(=O)c1cc2ccccc2o1	24.3%	-1.8%	?	12.9%	0.5%
COCCNC(=O)C1CCCN(Cc2ccccc2F)CC1 (centres undefined)	/	-9.2%	/	/	/
COc1ccc(/C=C2\Sc3ccc(C(=O)NCCN4CCCCCC4)cc3N(C)C2=O)cc1	?	1.7%	-8.6%	/	-13.0%
COCCNC(=S)N/N=C/c1ccccc1C(=O)O	63.1µM*	-4.1%	12.3%	-9.5%	0.1%
O=C(Nc1ccc(N2CCOCC2)cc1)c1cnccn1	-3.7%	1.7%	5.01µM*	/	7.94µM*
CC1CCCCN1S(=O)(=O)c1ccc(C(=O)Nc2nnc(C3=COCCO3)o2)cc1 (centres undefined)	-3.1%	-8.7%	0.891µM*	/	1.26µM*
CCn1c(SCC(=O)Nc2cc(C)on2)nnc1-c1c[nH]c2ccccc12	-0.8%	2.3%	23.1%	28.2µM*	3.9%
COc1ccc(NC(=O)c2cc(-c3sc(NC(=O)c4ccccc4)nc3C)n(-c3ccc(Br)cc3)n2)cc1	/	-10.2%	/	/	/
Cc1ccc(C)c(NC(=O)CSc2nnc(CCCCCNC(=O)OC(C)(C)C)o2)c1	15.0%	-4.3%	?	9.46µM*	-0.8%[0.365 µM]
